{
  "source": "PubChem BioAssay (EPA / NIEHS)",
  "note": "“And” between values parts separate entries of the source, which are not always exact repeats. Equal entries are not always repeated. Some structures have more than one record in an assay (separate samples or runs), and their calls can disagree. The source made the active and inactive calls. How the source made its calls: active means hit-call score of the fitted dose curve at least 0.9, where 1 is the maximum; inactive means score below 0.9.",
  "data": [
    {"molecular_target": "Myc proto-oncogene protein (Homo sapiens) (UniProt P01106)", "sequence (P01106 whole entry, looked up)": "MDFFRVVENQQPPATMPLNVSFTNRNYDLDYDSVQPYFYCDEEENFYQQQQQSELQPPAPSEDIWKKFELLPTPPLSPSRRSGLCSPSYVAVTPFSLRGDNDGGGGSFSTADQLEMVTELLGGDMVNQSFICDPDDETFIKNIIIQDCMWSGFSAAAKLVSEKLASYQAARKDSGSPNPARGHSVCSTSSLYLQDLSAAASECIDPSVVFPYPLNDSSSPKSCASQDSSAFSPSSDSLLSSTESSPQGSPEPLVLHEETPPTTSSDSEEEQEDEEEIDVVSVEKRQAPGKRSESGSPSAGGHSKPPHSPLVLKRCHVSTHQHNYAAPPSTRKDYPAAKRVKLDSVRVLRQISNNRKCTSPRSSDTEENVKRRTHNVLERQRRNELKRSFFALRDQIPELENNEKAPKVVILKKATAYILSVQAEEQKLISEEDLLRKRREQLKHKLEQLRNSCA", "assay": "ATG_Myc_CIS: Attagene CIS-FACTORIAL HepG2 Assay for human Myelocytomatosis (Myc) Proto-Oncogene Transcription Factor (AID 2282990)", "settings": "HepG2, Attagene cis-reporter transcription factor activity; actives raise or lower the signal", "in_short": "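Multiplexed cis-reporter transcription in HepG2 cells after 24 h chemical treatment. Reporter mRNA measured by RT-PCR and capillary electrophoresis fluorescence; activity fitted bidirectionally against DMSO control.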", "values": [
      {"smiles": "Cc1cccc2c1ccc1ccccc12", "outcome": "inactive"},
      {"smiles": "CCCCCCCCCCCCCCCCCC[N+](C)(C)Cc1ccccc1", "outcome": "inactive"},
      {"smiles": "O=C(OC(=O)C(F)(F)C(F)(F)F)C(F)(F)C(F)(F)F", "outcome": "inactive"},
      {"smiles": "Cc1ccc2ccc3ccc(C)cc3c2c1", "outcome": "inactive"},
      {"smiles": "CCCCCCC(C)(C)C(=O)O", "outcome": "inactive"},
      {"smiles": "COc1cc(OC)nc(NC(=O)NS(=O)(=O)Nc2ccccc2C(=O)N(C)C)n1", "outcome": "inactive"},
      {"smiles": "CCCCCCCCCCCC[N+](C)(C)CCCCCCCCCCCC", "AC50": "100 µM (active)"},
      {"smiles": "O=S(=O)(c1ccc(OCc2ccccc2)cc1)c1ccccc1O", "outcome": "inactive"},
      {"smiles": "CC1COCc2cc3c(cc21)C(C)(C)C(C)C3(C)C", "note": "(centres undefined)", "AC50": "120 µM (active)"},
      {"smiles": "CCOC(C)=O", "outcome": "inactive"},
      {"smiles": "O=C(NO)c1ccccc1", "outcome": "inactive"},
      {"smiles": "O=C(F)C(F)(F)C(F)(F)C(F)(F)C(F)F", "outcome": "inactive"},
      {"smiles": "O=c1cc(-c2ccccc2)oc2ccc3ccccc3c12", "outcome": "inactive"},
      {"smiles": "Cc1ccccc1C(OCCN(C)C)c1ccccc1", "note": "(centres undefined)", "outcome": "inactive"},
      {"smiles": "O=C(O)C(F)(F)OC(F)(F)C(F)(F)OC(F)(F)C(F)(F)OC(F)(F)C(F)(F)C(F)(F)C(F)(F)F", "AC50": "11.9 µM (active)", "outcome": "inactive"},
      {"smiles": "COC(=O)C(F)(F)C(F)(F)C(F)(F)C(F)(F)C(F)(F)F", "outcome": "inactive"},
      {"smiles": "CC1=NN(c2ccccc2)C(=O)C1", "outcome": "inactive"},
      {"smiles": "O=C(O)CCC(F)(F)C(F)(F)C(F)(F)C(F)(F)C(F)(F)F", "outcome": "inactive"},
      {"smiles": "Oc1cc2ccccc2cc1O", "outcome": "inactive"},
      {"smiles": "NC(=NCCCCCCN=C(N)/N=C(\\N)Nc1ccc(Cl)cc1)/N=C(\\N)Nc1ccc(Cl)cc1", "AC50": "90.5 µM (active) and 24.6 µM (active)", "outcome": "inactive"},
      {"smiles": "C=C(c1ccc(C(=O)O)cc1)c1cc2c(cc1C)C(C)(C)CCC2(C)C", "AC50": "26 µM (active)", "outcome": "inactive"},
      {"smiles": "O=C1c2ccccc2C(=O)c2c(O)c(O)cc(O)c21", "outcome": "inactive"},
      {"smiles": "CCOC=C(C(=O)OCC)C(=O)OCC", "outcome": "inactive"},
      {"smiles": "OCC1CCC(CO)CC1", "note": "(centres undefined)", "outcome": "inactive"},
      {"smiles": "FC(F)(F)C1(F)C(F)(F)C(F)(F)C(F)(F)C(F)(C(F)(F)F)C1(F)F", "note": "(centres undefined)", "outcome": "inactive"},
      {"smiles": "CCc1cccc(CC)c1N(COC)C(=O)CS(=O)(=O)O", "outcome": "inactive"},
      {"smiles": "c1cc2cccc3c4cccc5cccc(c(c1)c23)c54", "outcome": "inactive"},
      {"smiles": "c1cnc2c(c1)ccc1cccnc12", "outcome": "inactive"},
      {"smiles": "O=C(c1cc(O)c(O)c(O)c1)c1ccc(O)c(O)c1O", "outcome": "inactive"},
      {"smiles": "FC(F)(F)N1C(F)(F)C(F)(F)OC(F)(F)C1(F)F", "outcome": "inactive"},
      {"smiles": "CCCCCCOC(=O)c1ccc(O)cc1", "AC50": "60.9 µM (active)"},
      {"smiles": "NNc1nc(-c2ccc([N+](=O)[O-])cc2)cs1", "outcome": "inactive"},
      {"smiles": "CCC(C)c1ccccc1O", "note": "(centres undefined)", "outcome": "inactive"},
      {"smiles": "C[N+](C)(CCCNS(=O)(=O)CCC(F)(F)C(F)(F)C(F)(F)C(F)(F)C(F)(F)C(F)(F)F)CC(=O)[O-]", "outcome": "inactive"},
      {"smiles": "O=P(O)(O)CCC(F)(F)C(F)(F)C(F)(F)C(F)(F)C(F)(F)C(F)(F)C(F)(F)C(F)(F)F", "outcome": "inactive"},
      {"smiles": "O=C(NCc1ncc(C(F)(F)F)cc1Cl)c1c(Cl)cccc1Cl", "outcome": "inactive"},
      {"smiles": "CCCCN(C)C", "outcome": "inactive"}
    ]},
    {"test_system": "not listed separately", "assay": "ATG_NF_kB_CIS: Attagene CIS-FACTORIAL HepG2 Assay for human Nuclear Factor Kappa B (NF-kB) (AID 2282991)", "settings": "HepG2 Attagene cis-factorial NF-kB reporter mRNA; actives raise or lower the signal", "in_short": "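After 24 h compound incubation, transfected HepG2 cells yield total RNA; reporter cDNA is PCR-amplified, end-labelled with 6-FAM, HpaI-digested and analysed on a genetic analyser. Endogenous factor activity, DMSO-referenced bidirectional fit.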", "values": [
      {"smiles": "Cc1cccc2c1ccc1ccccc12", "outcome": "inactive"},
      {"smiles": "CCCCCCCCCCCCCCCCCC[N+](C)(C)Cc1ccccc1", "outcome": "inactive"},
      {"smiles": "O=C(OC(=O)C(F)(F)C(F)(F)F)C(F)(F)C(F)(F)F", "outcome": "inactive"},
      {"smiles": "Cc1ccc2ccc3ccc(C)cc3c2c1", "outcome": "inactive"},
      {"smiles": "CCCCCCC(C)(C)C(=O)O", "outcome": "inactive"},
      {"smiles": "COc1cc(OC)nc(NC(=O)NS(=O)(=O)Nc2ccccc2C(=O)N(C)C)n1", "outcome": "inactive"},
      {"smiles": "CCCCCCCCCCCC[N+](C)(C)CCCCCCCCCCCC", "outcome": "inactive"},
      {"smiles": "O=S(=O)(c1ccc(OCc2ccccc2)cc1)c1ccccc1O", "outcome": "inactive"},
      {"smiles": "CC1COCc2cc3c(cc21)C(C)(C)C(C)C3(C)C", "note": "(centres undefined)", "AC50": "166 µM (active)"},
      {"smiles": "CCOC(C)=O", "outcome": "inactive"},
      {"smiles": "O=C(NO)c1ccccc1", "AC50": "22 µM (active) [middle of 4 runs]"},
      {"smiles": "O=C(F)C(F)(F)C(F)(F)C(F)(F)C(F)F", "outcome": "inactive"},
      {"smiles": "O=c1cc(-c2ccccc2)oc2ccc3ccccc3c12", "outcome": "inactive"},
      {"smiles": "Cc1ccccc1C(OCCN(C)C)c1ccccc1", "note": "(centres undefined)", "outcome": "inactive"},
      {"smiles": "O=C(O)C(F)(F)OC(F)(F)C(F)(F)OC(F)(F)C(F)(F)OC(F)(F)C(F)(F)C(F)(F)C(F)(F)F", "AC50": "27.5 µM (active)", "outcome": "inactive"},
      {"smiles": "COC(=O)C(F)(F)C(F)(F)C(F)(F)C(F)(F)C(F)(F)F", "outcome": "inactive"},
      {"smiles": "CC1=NN(c2ccccc2)C(=O)C1", "outcome": "inactive"},
      {"smiles": "O=C(O)CCC(F)(F)C(F)(F)C(F)(F)C(F)(F)C(F)(F)F", "outcome": "inactive"},
      {"smiles": "Oc1cc2ccccc2cc1O", "outcome": "inactive"},
      {"smiles": "C=C(c1ccc(C(=O)O)cc1)c1cc2c(cc1C)C(C)(C)CCC2(C)C", "AC50": "11.1 µM (active)", "outcome": "inactive"},
      {"smiles": "O=C1c2ccccc2C(=O)c2c(O)c(O)cc(O)c21", "AC50": "32.4 µM (active)"},
      {"smiles": "CCOC=C(C(=O)OCC)C(=O)OCC", "outcome": "inactive"},
      {"smiles": "OCC1CCC(CO)CC1", "note": "(centres undefined)", "outcome": "inactive"},
      {"smiles": "FC(F)(F)C1(F)C(F)(F)C(F)(F)C(F)(F)C(F)(C(F)(F)F)C1(F)F", "note": "(centres undefined)", "outcome": "inactive"},
      {"smiles": "CCc1cccc(CC)c1N(COC)C(=O)CS(=O)(=O)O", "outcome": "inactive"},
      {"smiles": "c1cc2cccc3c4cccc5cccc(c(c1)c23)c54", "outcome": "inactive"},
      {"smiles": "c1cnc2c(c1)ccc1cccnc12", "AC50": "100 µM (active)", "outcome": "inactive"},
      {"smiles": "O=C(c1cc(O)c(O)c(O)c1)c1ccc(O)c(O)c1O", "outcome": "inactive"},
      {"smiles": "FC(F)(F)N1C(F)(F)C(F)(F)OC(F)(F)C1(F)F", "outcome": "inactive"},
      {"smiles": "CCCCCCOC(=O)c1ccc(O)cc1", "AC50": "62.5 µM (active)"},
      {"smiles": "NNc1nc(-c2ccc([N+](=O)[O-])cc2)cs1", "outcome": "inactive"},
      {"smiles": "CCC(C)c1ccccc1O", "note": "(centres undefined)", "outcome": "inactive"},
      {"smiles": "C[N+](C)(CCCNS(=O)(=O)CCC(F)(F)C(F)(F)C(F)(F)C(F)(F)C(F)(F)C(F)(F)F)CC(=O)[O-]", "outcome": "inactive"},
      {"smiles": "O=P(O)(O)CCC(F)(F)C(F)(F)C(F)(F)C(F)(F)C(F)(F)C(F)(F)C(F)(F)C(F)(F)F", "outcome": "inactive"},
      {"smiles": "O=C(NCc1ncc(C(F)(F)F)cc1Cl)c1c(Cl)cccc1Cl", "AC50": "21.8 µM (active)"},
      {"smiles": "CCCCN(C)C", "outcome": "inactive"}
    ]}
  ]
}
